PubChem BioAssay AID1159580 (chemical genetic matrix, 2015)
Out of some 5,500 compounds screened, about 2,000 (36%) were called active. Roughly 18% stayed inconclusive and do not appear here. Cut-off read from the data, not from the text of the source: active = normalized growth mostly below about 0.91 (no sharp cut-off); inconclusive = no clear call, values can overlap the other calls; inactive = mostly above about 0.92. The list shows a part of the results.

Test: chemical genetic growth profiling, strain panel (AID 1159580);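 note: tested at 20 µM; growth read once vehicle control cultures reached saturation at 30 °C; 1 = growth at the plate median or of vehicle wells; lower values mean less growth of the strain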
Conditions: S. cerevisiae deletion strains, growth OD
[1] = locus YDL101C, strain DUN1, stronger effect = lower value
[2] = locus YHR030C, strain SLT2, stronger effect = lower value
[3] = locus YAR019C, strain CDC15, stronger effect = lower value
[4] = locus YBL105C, strain PKC1, stronger effect = lower value
[5] = locus YBR135W, strain CKS1, stronger effect = lower value
[6] = locus YBR136W, strain MEC1, stronger effect = lower value
[7] = locus YBR160W, strain CDC28, stronger effect = lower value
[8] = locus YDL017W, strain CDC7, stronger effect = lower value
[9] = locus YDL028C, strain MPS1, stronger effect = lower value
[10] = locus YDL108W, strain KIN28, stronger effect = lower value
[11] = locus YDL132W, strain cdc53, stronger effect = lower value
[12] = locus YDL214C, strain PRR2, stronger effect = lower value
[13] = locus YDR052C, strain DBF4, stronger effect = lower value
[14] = locus YDR054C, strain cdc34, stronger effect = lower value
[15] = locus YDR226W, strain ADK1, stronger effect = lower value
[16] = locus YDR477W, strain SNF1, stronger effect = lower value
[17] = locus YER123W, strain YCK3, stronger effect = lower value
[18] = locus YER133W, strain GLC7, stronger effect = lower value
[19] = locus YFL009W, strain cdc4, stronger effect = lower value
[20] = locus YFL029C, strain CAK1, stronger effect = lower value
[21] = locus YFR003C, strain YPI1, stronger effect = lower value
[22] = locus YFR019W, strain FAB1, stronger effect = lower value
[23] = locus YFR028C, strain CDC14, stronger effect = lower value
[24] = locus YGR040W, strain KSS1, stronger effect = lower value
[25] = locus YGR052W, strain FMP48, stronger effect = lower value
[26] = locus YGR092W, strain DBF2, stronger effect = lower value
[27] = locus YHR079C, strain IRE1, stronger effect = lower value
[28] = locus YHR082C, strain KSP1, stronger effect = lower value
[29] = locus YHR205W, strain SCH9, stronger effect = lower value
[30] = locus YIL147C, strain SLN1, stronger effect = lower value
[31] = locus YJL095W, strain BCK1, stronger effect = lower value
[32] = locus YJL128C, strain PBS2, stronger effect = lower value
[33] = locus YJL157C, strain FAR1, stronger effect = lower value
[34] = locus YJR016C, strain ILV3, stronger effect = lower value
[35] = locus YJR066W, strain TOR1 (second series), stronger effect = lower value
[36] = locus YJR066W, strain TOR1, stronger effect = lower value
[37] = locus YKL048C, strain ELM1, stronger effect = lower value
[38] = locus YKL067W, strain YNK1, stronger effect = lower value
[39] = locus YKL101W, strain HSL1, stronger effect = lower value
[40] = locus YKL193C, strain SDS22, stronger effect = lower value
[41] = locus YKL203C, strain TOR2, stronger effect = lower value
[42] = locus YLR113W, strain HOG1, stronger effect = lower value
[43] = locus YLR133W, strain CKI1, stronger effect = lower value
[44] = locus YLR403W, strain SFP1, stronger effect = lower value
[45] = locus YML070W, strain DAK1, stronger effect = lower value
[46] = locus YMR001C, strain CDC5, stronger effect = lower value
[47] = locus YMR205C, strain PFK2 (second series), stronger effect = lower value
[48] = locus YMR277W, strain FCP1, stronger effect = lower value
[49] = locus YNL006W, strain LST8, stronger effect = lower value
[50] = locus YNL020C, strain ARK1, stronger effect = lower value
[51] = locus YNL161W, strain CBK1, stronger effect = lower value
[52] = locus YNL183C, strain NPR1, stronger effect = lower value
[53] = locus YNL207W, strain RIO2, stronger effect = lower value
[54] = locus YNL222W, strain SSU72, stronger effect = lower value
[55] = locus YNL307C, strain MCK1 (second series), stronger effect = lower value
[56] = locus YOL078W, strain AVO1, stronger effect = lower value
[57] = locus YOL136C, strain PFK27, stronger effect = lower value
[58] = locus YOR061W, strain CKA2, stronger effect = lower value
[59] = locus YOR119C, strain RIO1, stronger effect = lower value
[60] = locus YOR231W, strain MKK1, stronger effect = lower value
[61] = locus YOR329C, strain SCD5, stronger effect = lower value
[62] = locus YPL031C, strain PHO85, stronger effect = lower value
[63] = locus YPL153C, strain RAD53, stronger effect = lower value
[64] = locus YPL204W, strain HRR25, stronger effect = lower value
[65] = locus YPL209C, strain IPL1, stronger effect = lower value
[66] = locus YPL256C, strain CLN2, stronger effect = lower value
[67] = locus YPR025C, strain CCL1, stronger effect = lower value
[68] = locus YPR106W, strain ISR1, stronger effect = lower value
[69] = locus YPR111W, strain DBF20, stronger effect = lower value
[70] = strain NNK1, stronger effect = lower value
[71] = strain TSCII, stronger effect = lower value

Measured: normalized growth

COc1ccccc1N1CC(C)(C)C(=O)N(C(=O)c2c(F)cccc2Cl)C1=S
inactive: locus YAL013W, strain DEP1, stronger effect = lower value 1.02 | locus YBR229C, strain ROT2, stronger effect = lower value 1.02 | locus YCL061C, strain MRC1, stronger effect = lower value 1.02 | [1] 1.03 | locus YDR150W, strain NUM1, stronger effect = lower value 0.933 | locus YEL061C, strain CIN8, stronger effect = lower value 0.985 | locus YGR078C, strain PAC10, stronger effect = lower value 1.02 | [2] 1.01 | locus YHR087W, strain rtc3, stronger effect = lower value 0.986 | locus YJL187C, strain SWE1, stronger effect = lower value 1.02 | locus YJR043C, strain POL32, stronger effect = lower value 1.03 | locus YJR075W, strain HOC1, stronger effect = lower value 1 | locus YKL190W, strain CNB1, stronger effect = lower value 1 | locus YLR039C, strain RIC1, stronger effect = lower value 0.862 | locus YLR058C, strain SHM2 (second series), stronger effect = lower value 0.995 | locus YLR085C, strain ARP6, stronger effect = lower value 0.984 | locus YLR262C, strain YPT6, stronger effect = lower value 0.86 | locus YML094W, strain GIM5, stronger effect = lower value 1 | locus YMR219W, strain ESC1, stronger effect = lower value 1.02 | locus YMR263W, strain SAP30, stronger effect = lower value 0.954 | locus YNL128W, strain TEP1, stronger effect = lower value 1.02 | locus YNL153C, strain GIM3, stronger effect = lower value 1 | locus YNL298W, strain CLA4 (second series), stronger effect = lower value 1.01 | locus YNL322C, strain KRE1, stronger effect = lower value 1.01 | locus YNR030W, strain Alg12, stronger effect = lower value 1 | locus YPL055C, strain LGE1, stronger effect = lower value 0.899 | locus YPL241C, strain CIN2, stronger effect = lower value 1.01 | locus YPR135W, strain CTF4, stronger effect = lower value 0.985

O=C(Nc1cc(Cl)cc(Cl)c1)c1cc(Cl)ccc1O
active: [13] 0.91 | [26] 0.321 | [2] 0.799 | [29] 0.504 | [33] 0.648 | [37] 0.802 | [42] 0.844 | [44] 0.642 | [50] 0.68 | [55] 0.615 | [66] 0.836
inactive: [3] 0.93 | [4] 0.94 | [5] 0.922 | [6] 0.943 | [7] 0.934 | [8] 0.936 | [9] 0.94 | [1] 0.981 | [10] 0.924 | [11] 0.917 | [12] 0.785 | [14] 0.921 | [15] 0.973 | [16] 0.838 | [17] 0.75 | [18] 0.74 | [19] 0.924 | [20] 0.923 | [21] 0.935 | [22] 0.83 | [23] 0.928 | [24] 0.836 | [25] 0.785 | [27] 0.584 | [28] 0.853 | [30] 0.94 | [31] 0.751 | [32] 0.917 | [34] 0.924 | [35] 0.668 | [36] 0.705 | [38] 0.759 | [39] 0.827 | [40] 0.93 | [41] 0.818 | [43] 0.779 | [45] 0.805 | [46] 0.93 | [47] 0.784 | [48] 0.927 | [49] 0.923 | [51] 0.936 | [52] 0.899 | [53] 0.939 | [54] 0.924 | [56] 0.925 | [57] 0.797 | [58] 0.693 | [59] 0.858 | [60] 0.843 | [61] 0.939 | [62] 0.823 | [63] 0.801 | [64] 0.722 | [65] 0.925 | [67] 0.936 | [68] 0.956 | [69] 0.95 | [70] 0.965 | [71] 0.938

O=C(Nc1ccc(F)cc1F)c1cc(Cl)ccc1O
inactive: [3] 0.935 | [4] 0.933 | [5] 0.943 | [6] 0.94 | [7] 0.945 | [8] 0.935 | [9] 0.937 | [1] 0.979 | [10] 0.936 | [11] 0.97 | [12] 0.876 | [13] 0.926 | [14] 0.928 | [15] 0.931 | [16] 0.947 | [17] 0.864 | [18] 0.9 | [19] 0.923 | [20] 0.941 | [21] 0.929 | [22] 0.933 | [23] 0.925 | [24] 0.952 | [25] 1 | [26] 0.683 | [2] 0.927 | [27] 0.845 | [28] 0.989 | [29] 0.694 | [30] 0.938 | [31] 0.877 | [32] 0.918 | [33] 0.827 | [34] 0.939 | [35] 0.952 | [36] 1.03 | [37] 0.935 | [38] 0.884 | [39] 0.961 | [40] 0.941 | [41] 1.03 | [42] 0.98 | [43] 0.889 | [44] 0.708 | [45] 0.936 | [46] 0.94 | [47] 0.901 | [48] 0.952 | [49] 0.938 | [50] 0.84 | [51] 0.934 | [52] 1.02 | [53] 0.944 | [54] 0.939 | [55] 0.857 | [56] 0.939 | [57] 0.909 | [58] 0.89 | [59] 1.01 | [60] 0.996 | [61] 0.939 | [62] 0.928 | [63] 0.922 | [64] 0.915 | [65] 0.937 | [66] 0.927 | [67] 0.945 | [68] 0.94 | [69] 0.947 | [70] 0.965 | [71] 0.934
